Measurements published in the supplement of paper PMC10849652.
Targets with a hit are over-represented here; the source holds about 8,800 in all. About 0.5% of all pairs of compound and target were hits. Values without a mark were called inactive.

How the values were obtained:
Assay in all cases: log2 fold change, soluble protein after heating vs DMSO (PISA); higher = thermal stabilisation; K562 lysate, 10 uM; active = over 0.2 and 3.5 SD of the protein, either way, in both replicates (recomputed)
vorinostat = compound: O=C(CCCCCCC(=O)Nc1ccccc1)NO [vorinostat]
Outline: (§1)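 To prepare the extract, K562 pellets were dounce-homogenised in PBS pH 7.4 with 1 mM MgCl2, giving crude material at 1 mg/mL protein. This was treated with 10 μM compound for 30 min, then heated in aliquots for 3 min over 48°C-58°C before pooling and addition of NP-40 to 0.5% at 4°C. Centrifugation at 21,000xg for 90 min left soluble protein in the supernatant, which TMTpro 16plex LC-MS/MS quantified with equalised channel sums. Results are log-two fold changes in thermal stability compared with solvent controls, from duplicates.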

silmitasertib = compound: O=C(O)c1ccc2c(c1)nc(Nc1cccc(Cl)c1)c1ccncc12 [silmitasertib]
Outline: as §1

[1] = compound: O=C1NC(=O)C(c2cnc3ccccn23)=C1c1cn2c3c(cc(F)cc13)CN(C(=O)N1CCCCC1)CC2
Outline: as §1

[2] = compound: NCC(=O)Nc1ccc(-n2nc(C(F)(F)F)cc2-c2ccc3c(ccc4ccccc43)c2)cc1
Outline: as §1

entospletinib = compound: c1cn2cc(-c3ccc4cn[nH]c4c3)nc(Nc3ccc(N4CCOCC4)cc3)c2n1 [entospletinib]
Outline: as §1

UniProt O95347, sequence (O95347 whole entry, looked up): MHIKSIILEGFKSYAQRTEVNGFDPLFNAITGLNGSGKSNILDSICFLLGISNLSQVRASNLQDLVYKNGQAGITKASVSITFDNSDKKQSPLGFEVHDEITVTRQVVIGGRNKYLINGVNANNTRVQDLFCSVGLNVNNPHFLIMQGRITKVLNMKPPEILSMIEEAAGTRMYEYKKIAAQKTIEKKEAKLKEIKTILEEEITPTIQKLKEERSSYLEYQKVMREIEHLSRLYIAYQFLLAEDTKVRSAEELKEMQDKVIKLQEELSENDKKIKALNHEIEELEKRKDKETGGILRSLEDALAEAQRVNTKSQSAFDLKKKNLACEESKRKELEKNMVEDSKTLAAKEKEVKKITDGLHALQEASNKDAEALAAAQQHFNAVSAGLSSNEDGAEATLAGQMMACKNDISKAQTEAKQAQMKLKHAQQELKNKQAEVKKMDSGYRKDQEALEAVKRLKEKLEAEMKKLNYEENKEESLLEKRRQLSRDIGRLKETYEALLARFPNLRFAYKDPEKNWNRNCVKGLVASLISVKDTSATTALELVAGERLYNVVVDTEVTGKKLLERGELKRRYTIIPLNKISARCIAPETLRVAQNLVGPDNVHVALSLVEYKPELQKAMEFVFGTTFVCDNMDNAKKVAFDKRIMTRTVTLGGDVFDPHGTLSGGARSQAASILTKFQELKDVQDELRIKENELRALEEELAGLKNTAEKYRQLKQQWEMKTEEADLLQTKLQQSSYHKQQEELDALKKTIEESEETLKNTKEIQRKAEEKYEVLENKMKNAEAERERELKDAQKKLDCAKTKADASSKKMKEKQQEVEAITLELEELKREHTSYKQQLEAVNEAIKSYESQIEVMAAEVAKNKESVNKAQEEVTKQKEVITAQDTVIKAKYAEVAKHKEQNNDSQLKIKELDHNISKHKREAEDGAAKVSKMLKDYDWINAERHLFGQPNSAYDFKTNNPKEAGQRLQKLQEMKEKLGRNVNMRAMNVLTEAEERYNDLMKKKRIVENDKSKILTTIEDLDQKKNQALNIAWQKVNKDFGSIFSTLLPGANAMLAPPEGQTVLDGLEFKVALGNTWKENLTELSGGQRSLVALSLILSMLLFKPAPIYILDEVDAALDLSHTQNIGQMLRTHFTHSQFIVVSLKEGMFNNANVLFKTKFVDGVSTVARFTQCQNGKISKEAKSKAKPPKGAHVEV
UniProt Q15464, sequence (Q15464 whole entry, looked up): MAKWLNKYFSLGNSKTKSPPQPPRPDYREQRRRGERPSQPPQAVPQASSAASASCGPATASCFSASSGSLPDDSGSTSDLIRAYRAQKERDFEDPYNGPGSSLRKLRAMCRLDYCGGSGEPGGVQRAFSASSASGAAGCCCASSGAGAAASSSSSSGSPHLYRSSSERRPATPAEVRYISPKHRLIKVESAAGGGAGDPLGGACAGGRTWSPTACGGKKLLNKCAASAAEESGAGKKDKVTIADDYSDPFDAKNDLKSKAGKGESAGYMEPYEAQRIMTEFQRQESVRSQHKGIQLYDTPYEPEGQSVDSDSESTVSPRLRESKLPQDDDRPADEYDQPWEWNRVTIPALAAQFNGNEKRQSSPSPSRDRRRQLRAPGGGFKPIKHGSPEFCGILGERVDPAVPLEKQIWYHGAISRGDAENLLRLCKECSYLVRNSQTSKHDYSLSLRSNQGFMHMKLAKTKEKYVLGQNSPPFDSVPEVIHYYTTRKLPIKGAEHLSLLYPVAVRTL
UniProt Q9Y2H1, sequence (Q9Y2H1 whole entry, looked up): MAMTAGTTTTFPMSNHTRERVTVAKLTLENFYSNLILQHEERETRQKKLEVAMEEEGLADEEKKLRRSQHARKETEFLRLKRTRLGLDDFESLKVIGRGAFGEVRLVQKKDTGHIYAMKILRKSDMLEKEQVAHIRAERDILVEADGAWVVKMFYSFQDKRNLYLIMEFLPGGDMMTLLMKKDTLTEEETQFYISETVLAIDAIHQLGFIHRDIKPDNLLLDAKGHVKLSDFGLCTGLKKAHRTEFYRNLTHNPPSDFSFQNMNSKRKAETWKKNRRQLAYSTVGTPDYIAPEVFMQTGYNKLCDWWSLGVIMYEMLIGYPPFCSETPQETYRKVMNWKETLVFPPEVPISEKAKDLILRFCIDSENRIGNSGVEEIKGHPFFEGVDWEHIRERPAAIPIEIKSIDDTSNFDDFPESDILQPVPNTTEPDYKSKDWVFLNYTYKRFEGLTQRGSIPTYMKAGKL
UniProt O75182, sequence (O75182 whole entry, looked up): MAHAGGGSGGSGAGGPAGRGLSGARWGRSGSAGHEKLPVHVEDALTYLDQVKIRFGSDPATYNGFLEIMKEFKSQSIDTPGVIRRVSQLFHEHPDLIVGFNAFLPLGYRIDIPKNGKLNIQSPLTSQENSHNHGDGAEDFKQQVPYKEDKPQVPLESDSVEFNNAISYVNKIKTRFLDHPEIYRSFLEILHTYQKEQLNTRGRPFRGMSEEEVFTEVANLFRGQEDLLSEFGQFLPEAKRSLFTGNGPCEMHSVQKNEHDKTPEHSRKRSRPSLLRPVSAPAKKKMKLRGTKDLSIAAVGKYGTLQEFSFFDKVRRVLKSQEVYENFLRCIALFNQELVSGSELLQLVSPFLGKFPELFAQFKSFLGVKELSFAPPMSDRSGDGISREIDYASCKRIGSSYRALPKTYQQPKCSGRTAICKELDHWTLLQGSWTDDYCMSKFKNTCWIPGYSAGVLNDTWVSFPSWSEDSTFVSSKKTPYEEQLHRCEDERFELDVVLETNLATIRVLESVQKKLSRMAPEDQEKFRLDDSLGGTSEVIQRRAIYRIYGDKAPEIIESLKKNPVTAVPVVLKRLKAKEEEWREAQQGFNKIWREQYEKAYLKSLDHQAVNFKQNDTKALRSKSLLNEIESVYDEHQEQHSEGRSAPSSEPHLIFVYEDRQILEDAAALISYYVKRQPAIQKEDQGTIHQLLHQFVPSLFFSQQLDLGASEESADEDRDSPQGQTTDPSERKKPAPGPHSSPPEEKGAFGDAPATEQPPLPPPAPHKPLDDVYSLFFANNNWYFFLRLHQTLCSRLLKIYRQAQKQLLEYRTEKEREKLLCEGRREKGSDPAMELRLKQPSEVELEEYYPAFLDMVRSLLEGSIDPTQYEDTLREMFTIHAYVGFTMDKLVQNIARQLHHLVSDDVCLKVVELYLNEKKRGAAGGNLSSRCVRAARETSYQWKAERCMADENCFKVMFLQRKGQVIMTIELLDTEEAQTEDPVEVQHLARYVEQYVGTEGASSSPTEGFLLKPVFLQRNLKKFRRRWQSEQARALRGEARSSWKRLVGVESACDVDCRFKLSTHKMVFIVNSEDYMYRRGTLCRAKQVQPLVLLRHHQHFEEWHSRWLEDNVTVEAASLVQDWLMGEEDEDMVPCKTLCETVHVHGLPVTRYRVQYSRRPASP
UniProt Q9UMZ2, sequence (Q9UMZ2 whole entry, looked up): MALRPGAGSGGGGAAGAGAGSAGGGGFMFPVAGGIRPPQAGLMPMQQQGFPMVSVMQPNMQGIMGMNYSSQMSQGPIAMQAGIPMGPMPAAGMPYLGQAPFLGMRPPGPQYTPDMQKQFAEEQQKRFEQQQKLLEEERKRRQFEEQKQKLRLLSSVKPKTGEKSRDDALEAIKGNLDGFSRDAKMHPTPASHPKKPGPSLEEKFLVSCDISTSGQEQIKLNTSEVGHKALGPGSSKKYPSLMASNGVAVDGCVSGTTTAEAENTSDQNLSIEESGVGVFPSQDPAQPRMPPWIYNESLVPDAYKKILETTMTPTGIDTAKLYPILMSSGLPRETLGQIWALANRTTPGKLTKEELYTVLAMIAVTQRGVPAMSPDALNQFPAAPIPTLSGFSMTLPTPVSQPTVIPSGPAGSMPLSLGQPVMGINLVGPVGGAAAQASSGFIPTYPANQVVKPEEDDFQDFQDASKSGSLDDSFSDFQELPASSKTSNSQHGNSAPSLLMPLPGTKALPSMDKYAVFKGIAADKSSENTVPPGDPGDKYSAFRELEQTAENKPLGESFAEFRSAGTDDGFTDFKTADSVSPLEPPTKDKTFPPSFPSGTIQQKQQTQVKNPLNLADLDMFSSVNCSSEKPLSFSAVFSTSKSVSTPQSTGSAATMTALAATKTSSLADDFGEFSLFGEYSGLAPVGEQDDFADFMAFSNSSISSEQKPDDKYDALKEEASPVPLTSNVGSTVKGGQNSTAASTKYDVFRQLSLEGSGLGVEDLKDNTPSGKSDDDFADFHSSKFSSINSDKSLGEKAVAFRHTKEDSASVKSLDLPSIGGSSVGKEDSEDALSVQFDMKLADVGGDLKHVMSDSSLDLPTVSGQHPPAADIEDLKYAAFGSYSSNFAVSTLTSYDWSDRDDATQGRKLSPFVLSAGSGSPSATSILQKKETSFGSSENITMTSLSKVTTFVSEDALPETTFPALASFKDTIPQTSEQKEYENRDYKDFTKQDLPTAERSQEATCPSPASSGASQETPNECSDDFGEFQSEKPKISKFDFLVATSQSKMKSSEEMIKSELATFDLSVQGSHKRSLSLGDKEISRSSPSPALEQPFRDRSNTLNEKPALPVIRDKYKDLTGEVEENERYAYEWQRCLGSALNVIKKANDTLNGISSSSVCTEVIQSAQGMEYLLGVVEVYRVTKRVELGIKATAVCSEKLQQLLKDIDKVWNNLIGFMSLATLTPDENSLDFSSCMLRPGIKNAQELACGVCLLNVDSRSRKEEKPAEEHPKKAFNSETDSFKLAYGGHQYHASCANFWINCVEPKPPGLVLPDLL
UniProt Q15633, sequence (Q15633 whole entry, looked up): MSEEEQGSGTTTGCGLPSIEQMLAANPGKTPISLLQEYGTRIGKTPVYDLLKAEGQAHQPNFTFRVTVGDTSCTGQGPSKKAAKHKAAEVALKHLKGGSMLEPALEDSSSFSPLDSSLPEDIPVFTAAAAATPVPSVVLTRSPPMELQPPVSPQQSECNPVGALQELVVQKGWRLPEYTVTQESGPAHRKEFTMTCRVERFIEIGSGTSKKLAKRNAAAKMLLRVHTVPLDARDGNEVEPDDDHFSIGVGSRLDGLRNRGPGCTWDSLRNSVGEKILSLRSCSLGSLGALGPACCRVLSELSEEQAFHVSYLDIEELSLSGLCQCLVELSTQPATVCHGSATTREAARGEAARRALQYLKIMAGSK

Target | log2 fold change (vorinostat) | log2 fold change (silmitasertib) | log2 fold change [1] | log2 fold change [2] | log2 fold change (entospletinib)
STK17B (UniProt O94768) | -0.221 | 0.807 (active) | 0.052 |  | 
SLC20A1 (UniProt Q8WUM9) | 0.062 | -0.05 | 0.021 | 0 | 0.064
SHCBP1 (UniProt Q8NEM2) | -0.37 (active) | 0.04 | -0.009 | 0.02 | -0.013
SNX6, A0A0A0MRI2 | -0.325 (active) | 0.018 | 0.015 | -0.005 | 0.003
SIX5 (UniProt Q8N196) | 0.162 | -0.011 | -0.097 |  | 
SHC1 isoform 6 (UniProt P29353) | 0.025 | -0.017 | -0.055 | 0.029 | -0.058
SRC isoform 2 (UniProt P12931) | 0.073 | -0.069 |  |  | -0.111
TARBP2 (UniProt Q15633) | -0.519 (active) | 0.024 | -0.03 | -0.017 | -0.002
SMARCA4 isoform 4 (UniProt P51532) | 0.166 | -0.198 | 0.119 |  | -0.083
STK38L (UniProt Q9Y2H1) | -0.162 | 0.184 | 0.022 |  | 0.043
SYNRG (UniProt Q9UMZ2) | -0.002 | -0.01 | -0.002 | 0.02 | -0.014
SPA17 (UniProt Q15506) |  |  | 0.022 | 0.049 | -0.025
SYPL1 (UniProt Q16563) | 0.005 | -0.03 | -0.02 | -0.003 | 0.014
STAU1 isoform 3 (UniProt O95793) | -0.076 | -0.103 | -0.156 |  | 
SIN3B (UniProt O75182) |  |  | 0.559 | 0.195 | -0.089
SMC2 (UniProt O95347) | -0.308 (active) | 0.016 | -0.01 | 0.014 | 0.009
SLC39A13 (UniProt Q96H72) | -0.064 | -0.092 |  |  | 
SLC12A6 isoform 2 (UniProt Q9UHW9) | 0.17 | -0.03 | -0.064 |  | -0.114
SNAP23 isoform 2 (UniProt O00161) | -0.85 (active) | -0.028 |  | 0.146 | -0.329
TAOK2 (UniProt Q9UL54) |  |  | -0.051 | 0.015 | 0.01
SLC30A6 isoform 2 (UniProt Q6NXT4) | 0.11 | 0.01 | 0.001 | 0.014 | 0.064
SNAPC2 (UniProt Q13487) | -0.631 (active) | -0.122 | -0.086 |  | 
SMIM1 (UniProt B2RUZ4) | 0.177 | -0.076 | 0.12 |  | 0.042
TAF11 (UniProt Q15544) |  |  | 0.05 | -0.005 | -0.073
TARDBP (UniProt K7EN94) |  |  |  | 0.1 | -0.166
SPAG1 (UniProt Q07617) |  |  | -0.061 | 0.227 | 
STK26 isoform 3 (UniProt Q9P289) |  |  | 0.014 |  | 0.116
TAF1B (UniProt Q53T94) |  |  | -0.044 | 0.673 (active) | -0.026
SHB (UniProt Q15464) | -0.356 (active) | 0.117 | 0.044 |  | 
